91 compounds from PubChem BioAssay AID588689 (Southern Research Specialized Biocontainment Screening …, 2011) can be followed below.

For the assay, the target named is Genome polyprotein (Dengue virus type 2 (strain 16681-PDK53)) (UniProt P29991). As to the kind of experiment: Dengue-2 NS5 methyltransferase inhibitors, primary screen, biochemical, confirmation dose response (AID 588689). As to conditions: Dengue-2 NS5 methyltransferase capping enzyme assay, at 25 µM, stronger effect = higher value.
Genome polyprotein (Dengue virus type 2 (strain 16681-PDK53)), sequence (P29991 whole entry, looked up): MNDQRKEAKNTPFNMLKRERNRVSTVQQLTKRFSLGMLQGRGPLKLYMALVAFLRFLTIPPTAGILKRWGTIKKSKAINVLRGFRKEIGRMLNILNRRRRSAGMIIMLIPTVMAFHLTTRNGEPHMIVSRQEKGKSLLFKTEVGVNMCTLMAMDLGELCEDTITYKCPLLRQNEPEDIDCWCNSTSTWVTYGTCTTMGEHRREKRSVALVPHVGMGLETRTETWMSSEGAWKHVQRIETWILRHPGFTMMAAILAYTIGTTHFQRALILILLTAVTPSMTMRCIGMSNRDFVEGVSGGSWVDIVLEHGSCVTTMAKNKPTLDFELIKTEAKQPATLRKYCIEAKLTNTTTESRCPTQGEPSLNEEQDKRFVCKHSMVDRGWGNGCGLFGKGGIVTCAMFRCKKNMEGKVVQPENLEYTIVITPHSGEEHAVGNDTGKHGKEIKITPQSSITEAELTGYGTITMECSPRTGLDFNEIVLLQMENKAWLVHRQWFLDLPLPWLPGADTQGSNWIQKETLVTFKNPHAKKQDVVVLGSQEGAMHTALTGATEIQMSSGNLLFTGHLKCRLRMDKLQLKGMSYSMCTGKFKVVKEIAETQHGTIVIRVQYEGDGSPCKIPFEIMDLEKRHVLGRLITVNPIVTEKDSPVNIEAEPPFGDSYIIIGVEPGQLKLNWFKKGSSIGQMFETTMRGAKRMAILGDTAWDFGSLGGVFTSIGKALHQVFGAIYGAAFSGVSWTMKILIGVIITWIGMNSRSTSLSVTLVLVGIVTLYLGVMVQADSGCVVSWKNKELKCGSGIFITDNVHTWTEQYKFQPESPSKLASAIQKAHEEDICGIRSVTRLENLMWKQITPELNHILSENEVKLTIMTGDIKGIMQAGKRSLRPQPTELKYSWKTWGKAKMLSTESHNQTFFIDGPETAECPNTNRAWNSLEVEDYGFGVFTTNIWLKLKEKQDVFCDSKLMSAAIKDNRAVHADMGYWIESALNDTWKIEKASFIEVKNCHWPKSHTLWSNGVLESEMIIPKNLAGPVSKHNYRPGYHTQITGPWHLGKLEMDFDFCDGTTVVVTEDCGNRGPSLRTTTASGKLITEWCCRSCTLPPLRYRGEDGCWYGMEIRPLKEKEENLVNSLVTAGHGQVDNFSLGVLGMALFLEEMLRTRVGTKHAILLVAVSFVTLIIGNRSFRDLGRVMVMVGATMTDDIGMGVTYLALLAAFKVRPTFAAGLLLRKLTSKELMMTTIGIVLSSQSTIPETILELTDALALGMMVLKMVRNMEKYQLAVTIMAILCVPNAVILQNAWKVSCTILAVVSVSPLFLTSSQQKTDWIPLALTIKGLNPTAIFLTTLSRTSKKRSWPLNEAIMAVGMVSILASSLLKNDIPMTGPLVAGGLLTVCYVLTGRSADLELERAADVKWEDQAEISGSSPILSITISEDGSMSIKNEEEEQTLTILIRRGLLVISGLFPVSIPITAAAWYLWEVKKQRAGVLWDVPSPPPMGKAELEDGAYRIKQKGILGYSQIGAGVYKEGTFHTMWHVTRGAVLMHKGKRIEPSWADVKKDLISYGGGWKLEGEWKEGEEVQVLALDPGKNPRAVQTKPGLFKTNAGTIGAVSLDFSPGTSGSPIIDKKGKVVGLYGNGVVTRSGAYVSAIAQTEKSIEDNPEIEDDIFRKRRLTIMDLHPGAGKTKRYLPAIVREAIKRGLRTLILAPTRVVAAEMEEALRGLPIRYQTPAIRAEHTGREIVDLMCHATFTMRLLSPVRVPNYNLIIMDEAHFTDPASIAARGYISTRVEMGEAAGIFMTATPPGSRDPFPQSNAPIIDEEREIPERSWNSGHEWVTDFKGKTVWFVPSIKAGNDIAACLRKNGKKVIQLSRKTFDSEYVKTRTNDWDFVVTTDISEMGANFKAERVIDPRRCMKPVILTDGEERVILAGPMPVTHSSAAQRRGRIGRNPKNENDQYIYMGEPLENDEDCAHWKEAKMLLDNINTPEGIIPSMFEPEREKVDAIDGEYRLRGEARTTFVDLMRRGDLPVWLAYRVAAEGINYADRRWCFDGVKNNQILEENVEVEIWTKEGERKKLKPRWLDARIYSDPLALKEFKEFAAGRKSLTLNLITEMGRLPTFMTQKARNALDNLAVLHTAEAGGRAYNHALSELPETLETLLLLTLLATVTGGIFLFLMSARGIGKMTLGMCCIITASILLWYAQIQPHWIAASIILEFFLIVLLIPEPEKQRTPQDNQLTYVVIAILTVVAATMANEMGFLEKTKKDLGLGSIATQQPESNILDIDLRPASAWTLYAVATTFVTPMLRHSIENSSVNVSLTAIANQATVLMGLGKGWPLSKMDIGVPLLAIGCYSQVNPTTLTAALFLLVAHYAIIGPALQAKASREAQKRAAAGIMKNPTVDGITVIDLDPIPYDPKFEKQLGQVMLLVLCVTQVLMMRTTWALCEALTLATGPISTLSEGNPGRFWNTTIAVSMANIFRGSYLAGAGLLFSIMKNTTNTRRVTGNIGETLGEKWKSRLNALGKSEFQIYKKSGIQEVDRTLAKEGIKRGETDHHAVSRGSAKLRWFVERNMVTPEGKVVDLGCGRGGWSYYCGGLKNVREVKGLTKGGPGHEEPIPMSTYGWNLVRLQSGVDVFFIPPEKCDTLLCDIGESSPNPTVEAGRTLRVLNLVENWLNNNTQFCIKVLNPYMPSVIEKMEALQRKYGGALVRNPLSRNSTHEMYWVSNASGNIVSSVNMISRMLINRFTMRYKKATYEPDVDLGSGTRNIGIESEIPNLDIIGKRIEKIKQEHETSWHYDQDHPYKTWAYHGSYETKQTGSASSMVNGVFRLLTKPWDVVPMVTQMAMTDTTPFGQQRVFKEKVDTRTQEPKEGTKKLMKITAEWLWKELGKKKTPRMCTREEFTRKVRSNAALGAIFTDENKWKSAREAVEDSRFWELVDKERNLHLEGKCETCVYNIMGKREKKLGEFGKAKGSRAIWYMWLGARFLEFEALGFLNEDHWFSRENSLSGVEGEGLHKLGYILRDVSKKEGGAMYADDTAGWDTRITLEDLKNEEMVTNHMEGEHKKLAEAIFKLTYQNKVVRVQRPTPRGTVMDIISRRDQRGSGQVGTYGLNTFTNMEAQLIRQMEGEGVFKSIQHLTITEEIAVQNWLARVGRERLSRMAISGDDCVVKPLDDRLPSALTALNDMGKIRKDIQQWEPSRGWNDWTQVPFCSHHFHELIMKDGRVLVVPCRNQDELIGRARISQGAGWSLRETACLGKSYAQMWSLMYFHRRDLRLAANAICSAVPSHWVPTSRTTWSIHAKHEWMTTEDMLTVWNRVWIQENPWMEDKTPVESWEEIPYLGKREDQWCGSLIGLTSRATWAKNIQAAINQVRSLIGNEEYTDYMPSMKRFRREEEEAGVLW
Setting [1] is: measured here: pilot screen replicate inhibition.

Among all 340,000 compounds or so, about 1,000 (0.29%) were called active. Cut-off read from the data, not from the text of the source: inconclusive = inhibition above about 29% without an active follow-up result; inactive = below that. Only a sample is shown. Measured potencies and affinities stand elsewhere.

In the case of `Cc1cn([C@H]2C[C@H](O)[C@@H](CNC(=O)CNC(=O)CN)O2)c(=O)[nH]c1=O`, the inhibition (in general, the change of the read-out against control, counted positive when it falls) is 2.27% (inactive).
For `CCOc1ccc2nc(N/C(N)=N/S(=O)(=O)c3ccc(C)cc3)nc(C)c2c1`, the inhibition is -2.74% (inactive).
On to `Cc1ccc(NC(=O)CC(=O)c2ccccc2)cc1C`, for which the inhibition is -1.66% (inactive).
Same read-out and setting: as for `C[C@H](NC(=O)c1ccccc1Cl)C(=O)OC(C(=O)Nc1cc(C(F)(F)F)ccc1Cl)c1ccccc1` (stereo partly specified), the figure is 6.11% (inactive); as for `Oc1ccccc1N=N/C(=N/Nc1ccccc1O)c1ccccc1`, 6.32% (inactive); as for `O=C(O)c1cc(S(=O)(=O)Nc2ccccc2C(=O)O)ccc1O`, 24.8% (inactive).
As to `Cc1cccc(NC(=O)c2cc(NC(=O)C3CCCCC3C(=O)O)ccc2N2CCOCC2)c1` (stereo unspecified), the inhibition was 3.25% (inactive).
`CC(=O)Nc1ccc(N2CCCCC2)c(C(=O)Nc2cccc(C)c2)c1`: the inhibition was 1.3% (inactive).
On to `Cc1cnc(C(=O)OCc2nc3ccsc3c(=O)[nH]2)cn1`, for which the inhibition was -4.41% (inactive).
Take `Cc1ncc(CN2CCCC(C(=O)Nc3ccc(-c4ccco4)cc3)C2)cn1` (stereo unspecified): the inhibition was -25.6% (inactive).
For the compound `O=C1C(=C(O)c2ccccc2)C(=O)c2ccccc21`, the inhibition was 12.9% (inactive).
`O=C1C(=O)c2ccc(-c3ccccc3)cc2-c2ccccc21`: the inhibition is -10.1% (inactive). In addition, the inhibition under setting [1] worked out at 8.18%.
Consider `COc1ccccc1-n1cc(-c2ccccc2)c2c(=S)nc[nH]c21`, for which the inhibition was 7.35% (inactive).
Same read-out and setting: as for `COc1ccc(NC(=O)CCCc2ccccc2)cc1OC`, the figure is -7.95% (inactive); as for `CC(=O)NC(CC(=O)OCC(=O)c1ccc(NC(=O)CC(C)C)cc1)c1ccccc1` (stereo unspecified), -7.74% (inactive); as for `O=C1C(Cl)=C(NCCCO)C(=O)c2ccccc21`, -6.93% (inactive).
In the case of `O=S(=O)(Nc1ccc2cn[nH]c2c1)c1ccc(Cl)cc1`, the inhibition was -2.71% (inactive).
As for `CCNC1=C(Cl)C(=O)c2ccccc2C1=O`, the inhibition is 6.43% (inactive).
In the case of `O=C1C(Cl)=C(Nc2ccc(O)cc2)C(=O)c2ccccc21`, the inhibition is 27.1% (inactive).
As for `O=C(O)c1cccc(NC2=C(n3nnc4ccccc43)C(=O)c3ccccc3C2=O)c1`, the inhibition was 0.29% (inactive).
Turning to `Cc1ccc(NC2=C(Cl)C(=O)c3ccccc3C2=O)cc1`, the inhibition is -0.64% (inactive).
Turning to `O=C1C(Cl)=C(Nc2ccccc2)C(=O)c2ccccc21`, the inhibition is 5.85% (inactive).
`O=C(O)c1cccc(NC2=C(N3CCOCC3)C(=O)c3ccccc3C2=O)c1`: the inhibition is 15% (inactive).
As for `CCOC(=O)CSc1nnc(-c2cccs2)n1-c1ccccc1`, the inhibition was -7.23% (inactive).
Same read-out and setting: as for `COc1ccc(C)cc1NC(=O)NNC(=O)c1ccoc1C`, the figure is 5.8% (inactive); as for `COc1cccc(NC(=O)CN2CCC(NC(=O)c3ccccc3C)CC2)c1`, -2.2% (inactive); as for `Cc1ccc(NC2=C(NC(=O)c3ccccc3)C(=O)c3ccccc3C2=O)cc1Cl`, 26.9% (inactive).
As for `Cc1cccc(NC2=C(NCCO)C(=O)c3ccccc3C2=O)c1`, the inhibition is 1.45% (inactive).
Regarding `C=CCOc1ccc(/C=C/C(=O)OCC(=O)NCCCc2ccccc2)cc1`, the inhibition was 0% (inactive).
As to `Cn1c(NC(=O)c2ccc(C(C)(C)C)cc2)cc(=O)n(C)c1=O`, the inhibition is 2.78% (inactive).
The same measure, in the same setting: as for `O=C(c1cccnc1)N1CCN(CCCc2ccccc2)CC1`, the figure is -7.9% (inactive).
Turning to `Cc1ccc(NC(=O)COc2cccc(/C=C3\SC(=S)N(CCC(=O)O)C3=O)c2)cc1Cl`, the inhibition is 0.88% (inactive).
Regarding `COc1ccc(/C=C2/SC(=S)N(CCC(=O)O)C2=O)cc1`, the inhibition was 4.79% (inactive).
On the same count and under the same terms, as for `COc1cccc(/C=C2\SC(=S)N(CCC(=O)Nc3ccc(O)cc3)C2=O)c1`, the figure is 3.49% (inactive); as for `O=C(O)CCN1C(=O)/C(=C\c2cccc(OCc3ccccc3)c2)SC1=S`, 40.6% (inactive); as for `O=C(COC(=O)c1cc(S(=O)(=O)N2CCOCC2)ccc1F)NCc1ccc2c(c1)OCO2`, -7.39% (inactive).
Take `C/C(CCc1ccccc1)=N/NC(=O)C(=O)NC(C)c1ccccc1` (stereo unspecified): the inhibition was -9.31% (inactive).
Turning to `CCc1cc(C(=O)Cc2cnn(-c3ccccc3)c2)c(O)cc1O`, the inhibition is 5.45% (inactive). The inhibition under setting [1] was -6.54%.
Turning to `O=C(c1cnn(-c2ccccc2)c1)c1ccccc1O`, the inhibition was 4.45% (inactive).
On to `O=C(Cc1ccc(Br)cc1)Nc1nc2ccccc2[nH]1`, for which the inhibition is 3.24% (inactive).
As to `COc1cccc(C(=O)N/N=C/c2ccc(OC)c(COc3ccccc3C(N)=O)c2)c1`, the inhibition is 3.25% (inactive).
Consider `C=CCn1c(SCC(=O)NC(=O)NCCC)nnc1C1CCCCC1`, for which the inhibition is 3.46% (inactive).
Turning to `O=C1c2ccccc2CCC12OC2c1ccc([N+](=O)[O-])cc1` (stereo unspecified), the inhibition was -3.43% (inactive).
Consider `CCSc1nc2cc(OC)c(OC)cc2c(=O)n1CC`, for which the inhibition was 2.71% (inactive).
Turning to `CCOc1ccc(C(=O)CSc2nnc(C3CC3)n2C)cc1`, the inhibition is -4.8% (inactive).
Regarding `CCOc1ccc(-c2cn(-c3ccc(OC)cc3)c(SC)n2)cc1`, the inhibition is -2.59% (inactive).
`COc1cccc(C(c2c(O)nc(SC)n(C)c2=O)c2c(O)nc(SC)n(C)c2=O)c1`: the inhibition was 16.2% (inactive). For the same compound, under setting [1], the inhibition was -1.21%.
As for `COc1ccc(C(c2c(O)nc(SC)n(C)c2=O)c2c(O)nc(SC)n(C)c2=O)cc1O`, the inhibition was -4.46% (inactive).
On to `CCn1c(SCC(N)=O)nnc1-c1ccc(OC)c(OC)c1`, for which the inhibition was -2.41% (inactive).
For `COCCn1c(C)nnc1SCC(=O)NNC(=O)c1ccc(Br)cc1`, the inhibition is -3.23% (inactive).
Same read-out and setting: the result for `O=C(ONC(=O)C1C2C=CC(C2)C1C(=O)NOC(=O)c1ccccc1)c1ccccc1` (stereo unspecified) reads -1.55% (inactive).
Turning to `O=C(CC1SCCNC1=O)Nc1ccccc1Cl` (stereo unspecified), the inhibition was 0% (inactive).
Take `COc1ccccc1C(=O)NCC(=O)N/N=C/c1cn[nH]c1-c1ccccc1`: the inhibition is -1.82% (inactive).
For `Cc1c(OC(C)C(=O)NCC(O)c2ccccc2)ccc2c3c(c(=O)oc12)CCCC3` (stereo unspecified), the inhibition was 2.62% (inactive).
On the same count and under the same terms, as for `CN1CCc2c(sc(NC(=O)c3ccc([N+](=O)[O-])o3)c2C(N)=O)C1`, the figure is 6.69% (inactive); as for `CC(C)N1CCc2c(sc(NC(=O)c3ccc([N+](=O)[O-])o3)c2C(N)=O)C1`, -6.69% (inactive); as for `COc1ccc(C(CNC(=O)c2ccc(-c3ccccc3Cl)o2)N2CCCC2)cc1` (stereo unspecified), 1.14% (inactive).
For `NS(=O)(=O)c1ccc(CCNC(=O)Nc2ccc(Cl)c(Cl)c2)cc1`, the inhibition is -1.37% (inactive).
Consider `CCc1c(C(=O)N2CCOCC2)csc1C`, for which the inhibition was -2.41% (inactive).
Consider `O=C(c1ccccc1)c1cn[nH]c1-c1ccccc1O`, for which the inhibition was -2.78% (inactive).
Still for that read-out and setting: the result for `Cc1nc(COC(=O)c2ccc(CO)cc2)cs1` reads -2.35% (inactive).
As to `COc1ccc(C(=O)OCc2csc(C)n2)c(O)c1`, the inhibition was -2.19% (inactive).
As to `CCCCc1c(C(=O)O)cc(OC)cc1C(=O)O`, the inhibition is 5.73% (inactive).
For `CCCCCc1cc(OC)cc2c1C(=O)OC(C)(C)O2`, the inhibition was 1.32% (inactive). Besides, the inhibition under setting [1] is -1.23%.
Take `COc1ccc(OC)c(C(=O)CCCCC(=O)c2cc(OC)ccc2OC)c1`: the inhibition was 2.88% (inactive).
On the same count and under the same terms, the result for `COc1ccc(OC)c(C(=O)CCCC(=O)c2cc(OC)ccc2OC)c1` reads 5.23% (inactive).
For `Cc1nc2c([nH]1)C1(CCN(Cc3ccccc3)CC1)C(C#N)=C(N)O2`, the inhibition is 12.1% (inactive).
For `O=C(c1ccncc1)N(Cc1cc2ccccc2[nH]c1=O)C1CCCCC1`, the inhibition is -1.6% (inactive).
Same read-out and setting: the result for `Cc1ccc(NS(=O)(=O)c2ccccc2)c(NS(=O)(=O)c2ccccc2)c1` reads 13.2% (inactive); that for `COc1ccc(S(=O)(=O)NC2CC3CCC2C3)cc1` (stereo unspecified), -4.66% (inactive).
Same read-out and setting: as for `COc1ccccc1COc1ccc2c(C)c(CCC(=O)O)c(=O)oc2c1C`, the figure is 7.18% (inactive).
`COc1cccc(-c2coc3cc4oc(=O)c(CCC(=O)O)c(C)c4cc23)c1`: the inhibition is 9.7% (inactive).
On to `Cc1c(CC(=O)O)c(=O)oc2c(C)c(OCc3ccc(F)cc3Cl)ccc12`, for which the inhibition is 1.96% (inactive).
For `COc1ccc(-c2coc3c(C)c4oc(=O)c(CCC(=O)O)c(C)c4cc23)cc1`, the inhibition was 11.8% (inactive).
Take `Cc1c(CCC(=O)O)c(=O)oc2cc3occ(-c4ccc(Cl)cc4)c3cc12`: the inhibition was 18.3% (inactive).
Take `Cc1c(CCC(=O)O)c(=O)oc2cc3occ(-c4ccc(Br)cc4)c3cc12`: the inhibition was 17.7% (inactive).
On to `Cc1c(CC(=O)O)c(=O)oc2c(C)c3occ(-c4ccc(Br)cc4)c3cc12`, for which the inhibition was 26.1% (inactive).
For `COc1cccc(-c2coc3c(C)c4oc(=O)c(CC(=O)O)c(C)c4cc23)c1`, the inhibition was 1.96% (inactive).
For `CCC[C@@H](CN1CCC[C@H]1CN1C(N)=NC[C@@H]1Cc1ccccc1)N1C[C@@H]([C@H](C)CC)N(CCc2ccc(Cl)c(Cl)c2)C1=N`, the inhibition is -10.2% (inactive).
Same read-out and setting: as for `COc1ccc(-n2c(=O)cc(N3CC(C)OC(C)C3)[nH]c2=O)cc1` (stereo unspecified), the figure is -3.21% (inactive); as for `N#Cc1ccc(OCc2nnc3n2CCCCC3)cc1`, -1.53% (inactive).
For `CCOCCn1c(CN2CCN(C(c3ccccc3)c3ccccc3)CC2)nc2c1c(=O)n(C)c(=O)n2C`, the inhibition is -5.88% (inactive).
As to `COc1ccc(NC(=O)Nc2ccc3c(c2)CCC3)cc1`, the inhibition was 1.61% (inactive).
Consider `CCCC(=O)OCCNc1cc(Sc2nc3ccccc3[nH]2)c2nonc2c1[N+](=O)[O-]`, for which the inhibition is 20.4% (inactive).
Take `Cc1nnc(Sc2cc(NCCO)c([N+](=O)[O-])c3nonc23)s1`: the inhibition was 1.46% (inactive).
Regarding `Cc1ccc(Sc2cc(NCCCO)c([N+](=O)[O-])c3nonc23)cc1`, the inhibition was 16.2% (inactive).
Take `CN(CCO)c1cc(Sc2nc3ccccc3s2)c2nonc2c1[N+](=O)[O-]`: the inhibition was 48.2% (inactive).
`CCC(=O)OCCNc1cc(Sc2nc3ccccc3[nH]2)c2nonc2c1[N+](=O)[O-]`: the inhibition was 29.8% (inactive).
Same read-out and setting: the result for `Cc1nnc(Sc2cc(NCCCO)c([N+](=O)[O-])c3nonc23)s1` reads 18.5% (inactive).
As for `C[C@@H]1CC=C[C@@H]2[C@H]1C(=O)N(Cc1ccccc1)[C@H]2c1cccc(C#Cc2ccccc2)c1`, the inhibition was -4.3% (inactive). In addition, the inhibition under setting [1] was -5.45%.
Consider `CC(C)=CCC(C)(C)C1OCCN1C(=O)c1ccccc1` (stereo unspecified), for which the inhibition was -7.18% (inactive).
